Screens as filed in PubChem BioAssay.
This is a sample that favours compounds with a hit; in the whole collection about 2% have one here.
VLA-4 inh: inhibition in a human VLA-4 binding assay; P13612; VLA-4 expressing cells, ligand binding flow cytometry; inhibition, % (about 7 µM as worked out from the volumes in the protocol); 330,000 tested, 0.2% active; in the data active means inhibition above about 50%
Granule exo inh: blocks lytic granule exocytosis; TALL-104 LAMP-1 surface exposure, flow cytometry; cells stimulated with thapsigargin and PMA; inhibition, % at 10 µM; 360,000 tested, 0.66% active; AID 651702;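 active means inhibition above about 55%, limit read from the data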
PG9 Ab binder: small molecules binding HIV-1 gp120 antibody PG9. 360,000 tested, 0.43% active. TR-FRET gp120-PG9 antibody binding. inhibition, % at 6.7 µM; in the data active means inhibition above about 8.5%
NR1D1 modulator: modulates human Rev-erb alpha binding to DNA | Rev-erbα–FITC-DNA binding, fluorescence polarization, 90 min | 370,000 tested, 0.79% active | P20393 | activity, % at 10 µM;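 active means activity above about 14%, limit read from the data; passing the limit was not always enough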;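 further: 0% = DMSO wells with 35 nM protein and 100% = DMSO wells with 750 nM protein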
Target sequence (P20393 whole entry, looked up): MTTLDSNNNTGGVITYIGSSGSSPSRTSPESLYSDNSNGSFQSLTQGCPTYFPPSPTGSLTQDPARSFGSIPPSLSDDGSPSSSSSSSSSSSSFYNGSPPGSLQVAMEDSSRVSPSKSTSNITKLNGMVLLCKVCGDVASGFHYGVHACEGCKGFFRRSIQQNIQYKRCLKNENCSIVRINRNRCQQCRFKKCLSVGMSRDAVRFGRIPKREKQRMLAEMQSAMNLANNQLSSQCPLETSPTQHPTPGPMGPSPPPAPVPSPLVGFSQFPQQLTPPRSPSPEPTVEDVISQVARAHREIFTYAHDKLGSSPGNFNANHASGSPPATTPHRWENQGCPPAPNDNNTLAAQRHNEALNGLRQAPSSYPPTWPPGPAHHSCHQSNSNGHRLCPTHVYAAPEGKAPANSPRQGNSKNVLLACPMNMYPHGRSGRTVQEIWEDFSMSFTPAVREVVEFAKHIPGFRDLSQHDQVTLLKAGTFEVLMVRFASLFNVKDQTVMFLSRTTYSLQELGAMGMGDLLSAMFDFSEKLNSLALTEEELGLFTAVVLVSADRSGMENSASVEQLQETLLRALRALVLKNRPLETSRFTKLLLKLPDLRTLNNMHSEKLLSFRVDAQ
ABCB6 inh 2: blocks the human ABCB6 transporter. 360,000 tested, 0.19% active. fluorescence ratio to DMSO, % at 10 µM. AID 602162. Q9NP58. K562-ABCB6 porphyrin accumulation, flow cytometry, 1 h; stronger effect = lower value;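 active means fluorescence ratio to DMSO below 75%, the collection mean minus 3 SD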;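 further: signal is porphyrin accumulated inside mitochondria; 100% equals median channel fluorescence of DMSO control wells; lower ratio means ABCB6 inhibition with less porphyrin fluorescence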
* = called active by the depositor; i = inactive; nt = not tested or not shown.

SMILES	VLA-4 inh	Granule exo inh	PG9 Ab binder	NR1D1 modulator	ABCB6 inh 2
CCC(C)c1ccccc1NC(=O)COC(=O)c1ccc2[nH]c3c(c2c1)CCCC3 (stereo not drawn)	2.9	60.8*	0.2	-5.2	83.0
CCn1c(Cl)c(C=O)s/c1=N\S(=O)(=O)c1ccccc1	40.2	4.9	0.3	1.6	38.0*
Cc1cc(C)c(C#N)c(SCC(=O)c2cccs2)n1	3.3	10.7	3.9	7.0	98.0
CC(=O)C(=Nc1ccc(Cl)cc1Cl)NNc1cccc(Cl)c1	8.7	84.9*	0.2	-0.3	101.0
N[C@H](C(=O)N[C@@H](Cc1ccccc1)C(=O)N1CCC2CCN(S(=O)(=O)c3ccccc3)CC21)c1ccccc1 (stereo partly drawn)	nt	nt	nt	13.0	nt
CCOC(=O)C(=C1Nc2ccccc2N1)n1c(-c2ccco2)nc2ccccc21	nt	98.0*	1.4	0.1	99.0
C/C(CCc1oc2c(Br)cc(Br)cc2c1-c1ccc(C)o1)=N\O	-8.3	82.7*	-2.2	-2.9	109.0
CCN(CC)C(=O)CC[C@@H]1CC[C@]2(CCCN(Cc3ccc(Cl)cc3)C2)O1	nt	nt	nt	4.5	nt
O=[N+]([O-])c1ccc2c3n([n+]([O-])c2c1)CCN=C3c1ccc(Cl)cc1	26.6	77.9*	0.1	1.1	111.0
Cc1cc(N2CCN(C)CC2)nc2ccc(NC(=S)NCCCN3CCc4ccccc4C3)cc12	8.7	58.9*	-1.3	-2.5	96.0
C=CCN(Cc1ccc(OC)cc1OC)C(C#CCCCC)c1ccccc1 (stereo not drawn)	nt	nt	nt	1.7	nt
CS(=O)(=O)c1ccc(OC[C@@H](O)CN2CCC(C(O)(c3ccccc3)c3ccccc3)CC2)cc1	nt	nt	nt	2.5	nt
CCOc1cc(/C=C2/C(=O)ON=C2C)ccc1OCc1ccccc1F	40.2	77.9*	-0.2	-0.9	98.0
COC(=O)C[C@H]1CC[C@@H]2[C@@H](COc3ccc(NC(=O)C4CCCCC4)cc3C(=O)N2C)O1	nt	nt	nt	2.1	nt
Cc1ccc(C(O)P(=O)(OCCC(C)C)c2ccc(N(C)C)cc2)cc1 (stereo not drawn)	-2.7	59.8*	0.9	4.3	96.0
CC(/C=C/c1ccco1)=N\NC(=O)CNc1ccc2ccccc2c1	3.7	100.0*	-2.2	0.5	98.0
O=C(NCCc1ccccc1)OCc1cn(Cc2ccc(F)c(F)c2)nn1	nt	nt	nt	4.0	nt
O=C(Nc1cc(S(=O)(=O)N2CCOCC2)ccc1N1CCOCC1)c1ccccc1F	-1.7	1.0	1.1	6.2	98.0
C[C@@H]1O[C@@H](OC[C@H]2OC(Oc3c(-c4ccc(O)c(O)c4)oc4cc(O)cc(O)c4c3=O)[C@H](O)[C@@H](O)[C@@H]2O)[C@H](O)[C@H](O)[C@H]1O (stereo partly drawn)	nt	nt	nt	-0.7	nt
CC(C)C(=O)Oc1ccc(CO)cc1[C@H](CCN(C(C)C)C(C)C)c1ccccc1	nt	nt	nt	-4.5	nt
Cc1cc(C)cc(OCC(=O)OC/C(O)=C(\C#N)c2nc3ccccc3[nH]2)c1	-16.1	-6.3	8.3	-0.5	93.0
CCN(CC)CCN1C(=O)C(=O)/C(=C(/O)c2ccc3c(c2)CC(C)O3)C1c1ccc(OC)cc1 (stereo not drawn)	7.8	92.1*	0.9	-3.4	99.0
Cc1onc(-c2ccc(Cl)cc2)c1-c1ccn(S(=O)(=O)c2ccccc2)n1	nt	nt	nt	0.8	nt
O=C(c1cc(-c2ccccc2)nc2ccccc12)N1CCN(C2CCS(=O)(=O)C2)CC1 (stereo not drawn)	6.3	1.4	-1.3	-1.9	100.0
Cn1cccc1C=NNC(=O)c1cc(-c2ccc(Cl)cc2)n[nH]1	nt	nt	nt	-1.9	nt
SMILES	VLA-4 inh	Granule exo inh	PG9 Ab binder	NR1D1 modulator	ABCB6 inh 2
CCn1c(=NC(=O)c2cccc(N3C(=O)CCC3=O)c2)sc2c(C)ccc(OC)c21	13.8	4.2	0.7	6.2	98.0
CC(C)CNc1ccc2c(c1)OC[C@@H](CC(C)C)NS2(=O)=O	nt	nt	nt	3.0	nt
Cc1ccc(C(=O)c2no[n+]([O-])c2C(=O)c2ccc(C)cc2)cc1	6.2	67.6*	1.6	2.8	67.0*
c1ccc(-c2nn(Cc3ncco3)c3ccccc23)cc1	nt	nt	nt	1.0	nt
COc1cc(/C=C/c2nc(-c3ccccc3O)n[nH]2)cc(OC)c1OC	2.6	98.1*	0.4	6.0	94.0
COc1ccccc1C1CCN(Cc2ccc(Cl)c(Cl)c2)CC1	-1.7	44.9	-1.8	-1.1	92.0
O=C1CCCN1CCCN1C(=O)N[C@@H](Cc2ccccc2)C1=O	33.8	4.7	-1.4	-2.4	100.0
CCOC(=O)C1=C(O)c2ccccc2C(=O)/C1=C\c1ccc(CC)cc1	i	101.5*	nt	nt	905.0
CN(CCCOC(=O)c1cccs1)C1CN(Cc2cn(Cc3ccccc3Cl)nn2)S(=O)(=O)C1 (stereo not drawn)	nt	nt	nt	-0.7	nt
CC(=O)c1cccc(NC(=O)Cn2nc(-c3ccccc3Cl)ccc2=O)c1	11.9	-3.2	-0.7	-3.1	95.0
CSc1nc(-c2ccccc2)cc(C)c1C#N	7.5	-1.9	0.0	4.5	99.0
O=C(OCC#CCSc1nnc(-c2cccc3ccccc23)o1)c1cccc(F)c1	nt	nt	nt	3.3	nt
C(=Nc1cccc2c(N=Cc3ccco3)cccc12)c1ccco1	-5.5	102.7*	nt	nt	104.0
CNc1ccc(Br)cc(C(=O)/C=C/c2ccc(Cl)cc2Cl)c1=O	i	100.1*	0.7	-4.8	160.0
CC(=O)Nc1ccc(S(=O)(=O)c2ccc(NC(C)=O)cc2)cc1	nt	nt	nt	1.8	nt
C/C(CCc1oc2ccccc2c1-c1ccc(C)o1)=N/O	0.8	73.6*	-0.3	-0.5	98.0
CCOC(=O)c1c(NC(=O)COC(=O)c2nc(Cl)ccc2Cl)sc(C(=O)NC)c1C	-6.8	11.2	7.0	5.1	99.0
C[C@H](CO)N1C[C@H](C)[C@@H](CN(C)CC2CCCCC2)Oc2c(NS(=O)(=O)c3cccs3)cccc2C1=O	21.8	32.2	nt	nt	90.0
Cc1cc(C(N)=O)c2cc(Br)ccc2n1	-4.9	1.5	-0.5	-1.9	93.0
CCOC(=O)CCS(=O)(=O)c1nc(-c2ccccc2)cc(C(F)(F)F)n1	26.7	88.1*	nt	nt	72.0*
CC(C)C[C@H](NC(=O)C1CCCC1)C(=O)N1CCC[C@H]1C(=O)NCc1ccccc1	nt	nt	0.3	-6.3	nt
CC(/C=C/c1ccco1)=N/NC(=O)CNc1ccccc1C	6.4	1.2	-3.6	2.8	102.0
O=c1c(O[C@H]2O[C@@H](CO)[C@H](O)[C@@H](O)[C@@H]2O)c(-c2ccc(O)cc2)oc2cc(O)cc(O)c12	0.0	68.3*	-1.6	-3.3	100.0
Cc1ccccc1NC(=O)C[C@H]1CC[C@H]2[C@@H](COc3ccc(NC(=O)Nc4ccccc4)cc3C(=O)N2C)O1	nt	nt	nt	4.7	nt
COc1ccc(C(O)P(=O)(OCCC(C)C)c2ccc(N(C)C)cc2)cc1OC (stereo not drawn)	-2.0	-13.2	-1.4	0.8	96.0
SMILES	VLA-4 inh	Granule exo inh	PG9 Ab binder	NR1D1 modulator	ABCB6 inh 2
CC(C)(C)c1cc(NS(=O)(=O)c2ccc3c(c2)OCCO3)on1	3.6	2.8	-2.2	-1.1	87.0
CC1(C)CC(=O)C(=Cc2cn(-c3ccccc3)nc2-c2ccccc2)C(=O)C1	8.0	55.9*	0.4	-4.3	95.0
Cc1sc2ccc3sccc3c2[n+]1C	4.4	83.1*	0.3	8.9	97.0
Cc1ccc2nc(Cl)c(/C=C/C(=O)c3ccco3)cc2c1	-3.6	86.0*	-1.5	5.6	98.0
Cc1cc(C)nc(N(C#N)CCOc2ccc(Cl)cc2)n1	-1.6	76.6*	-1.8	3.5	97.0
CN[C@H]1C[C@@H](c2ccccc2Br)N(C(C)=O)C[C@H]1CO	nt	nt	-0.5	-0.6	nt
